# Bioassay records: PubChem BioAssay, several laboratories
# This is a sample that favours compounds with a hit; in the whole collection about 3.1% have one here.
# HSF1 activator: HSF-1 activators, primary screen, NIH3T3-HGL cells, MG132 stress, luminescence, single point | 1.7% of 300,000 active | AID 504408, 2011 | activation, % at 9 µM | NIH3T3-HGL HSF-1 luciferase reporter, 8 h; 100% = twice DMSO control signal;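 active means mean replicate activation of at least 50% with a set share of replicates each reaching 50%; inconclusive means only one of those two conditions met; inactive means mean below 50% and too few replicates reaching it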;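 further: 0% = median of the neutral control wells and 100% = twice that signal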
# HIF activator: HIF pathway transcriptional activators, primary screen, cell-based, U2OS HRE-luciferase, luminescence. U2OS HRE-luciferase reporter; normalized: DMSO 0%, desferrioxamine 100%. activation, % at 7.5 µM (by protocol). 0.32% of 300,000 active. AID 1910, 2009;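 active means mean activation of at least 10% of the iron chelator positive control signal, with at least half of replicates also reaching 10%; inconclusive means mean and replicate majority disagree about reaching 10%; inactive means mean and most replicates under 10%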
# HSP90 refold inh: HSP90 inhibitors, primary screen, cell lysate, luminescence; Heat shock protein HSP 90 (rabbit reticulocyte lysate; luciferase refolding); Rabbit reticulocyte lysate, luciferase refolding luminescence, 3 h; inhibition, % at 5.6 µM; 0.91% of 290,000 active;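 active means inhibition above the screen-wide mean plus 3 SD, computed separately per campaign, cut at about 16% in these data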;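 further: 0% = DMSO wells and 100% = 60 µM geldanamycin wells; inhibitors lower the luminescence because luciferase stays unfolded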
# HSF1 inh: HSF1 inhibitors in luciferase reporter cells, primary screen, cell-based, NIH3T3, luminescence | NIH3T3-HGL HSE-luciferase, MG132-induced, luminescence 8 h; active compounds read low | activity change, negative = inhibition, % at 7.5 µM (by protocol) | 0.77% of 300,000 active | AID 2098, 2009;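 active means more than half of replicate wells show activity change below -50%, luminescence cut by over half; inconclusive means some wells, but at most half, below -50%; inactive means no replicate well below -50%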;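 further: luciferase reports HSF-1 transcriptional activity via heat shock element; 0% = median of DMSO wells and -100% = zero luminescence signal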
# ARNT-TACC3 inh: disruptors of ARNT/TACC3 protein interaction, primary screen, biochemical, AlphaScreen, single concentration; Transforming acidic coiled-coil-containing protein 3 (Homo sapiens), Q9Y6A5; AlphaScreen His-ARNT PAS-B/GST-TACC3 binding, luminescence; TACC3 fragment carries E629A point mutation; inhibition, % at 9.99 µM; 0.66% of 390,000 active; AID 623870, 2012;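 active means mean inhibition of replicates at least 50% and at least half of replicates each reaching 50%; inconclusive means half or more replicates reach 50% but mean below 50%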;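 further: 0% = complete ARNT plus TACC3 wells and 100% = ARNT alone without TACC3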
# Starred values were filed as active, the others as inactive; ? = inconclusive; / = no result shown.
SMILES,HSF1 activator,HIF activator,HSP90 refold inh,HSF1 inh,ARNT-TACC3 inh
C[C@@H]1CN([C@@H](C)CO)C(=O)c2cc(NS(=O)(=O)c3ccccc3)ccc2O[C@@H]1CN(C)S(=O)(=O)c1cccs1,/,/,/,/,4
Cc1ccc(C(=O)/C=C/c2ccc(-c3ccccc3[N+](=O)[O-])o2)cc1,-1,0,-1,2,/
CC(C)CC#Cc1ccc2c(c1)O[C@@H](CN(C)Cc1ccncc1)[C@@H](C)CN([C@@H](C)CO)S2(=O)=O,/,/,/,/,1
CCCC(=O)Nc1ccc2c(c1)C(=O)N(C)[C@H]1CC[C@H](CC(=O)NCc3ccccc3)O[C@@H]1CO2,/,/,/,/,1
COc1ccc2c(c1)CCc1c(C(=O)NC3CCCCC3)noc1-2,45,4,-2,23,46*
COC(=O)c1ccc(CNC(=O)C(NC(=O)c2ccco2)C(C)C)cc1 (stereo not given),-66,0,-6,-58*,1
COc1ccc2nc(NC(=O)Cc3cccs3)sc2c1,65*,3,1,37,0
COc1ccccc1C#Cc1ccc2c(c1)O[C@@H](CN(C)Cc1ccccc1)[C@H](C)CN([C@H](C)CO)S2(=O)=O,/,/,/,/,-5
C[C@@H]1CN([C@@H](C)CO)C(=O)c2cc(C3=CCCCC3)cnc2O[C@@H]1CN(C)C(=O)Cc1cccnc1,/,/,/,/,0
Cc1ccc(NC2OC(C(O)CO)C(O)C2O)cc1[N+](=O)[O-] (stereo not given),-2,0,-1,-2,-10
CN(C)c1ccc(N=c2sc3ccccc3n2C)cc1,110*,-34,-7,70,72*
COc1ccc(-c2cn3ccccc3n2)cc1OC,12,2,3,16,-17
CCC(=O)Nc1ccc(C(=O)Cn2ncc(Cl)c(Cl)c2=O)cc1,57*,4,-1,42,-5
c1ccc(CSc2nc3ccccc3[nH]2)cc1,?,2,3,35,-8
O=C(C[C@H]1CC[C@@H]2[C@H](COC[C@H](O)CN2Cc2nccs2)O1)NCc1ccccc1,/,/,/,/,12
COc1ccccc1Oc1cc(C#N)c(C#N)cc1-n1nnc2ccccc21,79*,-1,-2,46,2
COc1ccc(/C=C2\CCC/C(=C\c3ccc(OC)c(OC)c3OC)C2=O)c(OC)c1OC,53*,-1,1,38,20
Cc1cccc(C(=O)NC2C(=O)NNC2c2ccc(Cl)cc2)c1 (stereo not given),35,0,10,37,6
C[C@H](O)C#Cc1ccc2c(c1)O[C@@H](CN(C)CC1CCOCC1)[C@H](C)CN([C@H](C)CO)S2(=O)=O,/,/,/,/,-11
CCOC(=O)c1ccc(Oc2nc(OC)nc(N(C)C)n2)cc1,11,0,-1,-7,1
CCS(=O)(=O)Nc1ccc2c(c1)C(=O)N(C)[C@@H]1CC[C@H](CC(=O)N[C@@H]3CCN(Cc4ccccc4)C3)O[C@@H]1CO2,/,/,/,/,-3
Cc1cc(C(=O)Nc2sc3c(c2C#N)CCC(C)C3)cs1 (stereo not given),74*,3,-6,23,8
C[C@@H]1CN([C@@H](C)CO)C(=O)c2cc(NC(=O)CCCN(C)C)ccc2O[C@@H]1CN(C)Cc1ccc(C(F)(F)F)cc1,/,/,/,/,-2
CCCNC(=O)N[C@@H]1CC[C@@H](CCn2cc(C3CCCC3)nn2)O[C@@H]1CO,/,/,/,/,-5
O=C(NCC1CCCO1)c1cc(-c2ccccc2)on1 (stereo not given),39,15*,1,18,3
SMILES,HSF1 activator,HIF activator,HSP90 refold inh,HSF1 inh,ARNT-TACC3 inh
O=c1c2c(-c3ccccc3)csc2nc2c3ccccc3c(NCCN3CCOCC3)nn12,44,-6,6,15,74*
C[C@@H](O)C#Cc1ccc([C@H]2[C@@H](CO)N3CCCCN(S(=O)(=O)c4ccccc4)C[C@H]23)cc1,/,/,/,/,-1
CCCc1cn(CC[C@H]2CC[C@@H](NS(=O)(=O)c3ccc(-c4ccccc4)cc3)[C@@H](CO)O2)nn1,/,/,/,/,-32
COc1cccc(NC(=O)C2CCN(S(=O)(=O)c3ccccc3)CC2)c1,-7,0,-1,-1,47*
Cc1nc(NC(=S)NC(=O)COc2ccccc2Cl)ccc1Br,21,0,0,4,-1
CC(C)CCNC(=O)CSc1nc2ccccc2c(=O)[nH]1,55*,0,0,22,7
CC(=O)O[C@]1(C(C)=O)CC[C@H]2[C@@H]3C=CC4=CC(=O)C=C[C@]4(C)[C@H]3CC[C@@]21C,109*,-19,-1,56,1
C/C=C/c1ccc2c(c1)O[C@H](CN(C)CC1CCOCC1)[C@H](C)CN([C@H](C)CO)S2(=O)=O,/,/,/,/,-3
CCc1cc2c(Sc3nc4ccccc4s3)ncnc2s1,99*,0,0,62,4
CCC(=O)NC(c1cccs1)c1ccc2cccnc2c1O (stereo not given),3,196*,14,6,43
C[C@H](CO)N1C[C@H](C)[C@H](CN(C)C(=O)Cc2ccccc2)Oc2ncc(-c3cncnc3)cc2C1=O,/,/,/,/,0
COC1(OC)N=C(N)C2(C#N)C(c3ccccc3)NC(C)=CC12C#N (stereo not given),-13,0,1,-5,57*
C[C@@H]1CN([C@H](C)CO)C(=O)Cc2cc(NS(=O)(=O)c3cccs3)ccc2O[C@H]1CN(C)Cc1ccncc1,/,/,/,/,-40
O=C(NC[C@@H]1[C@@H](c2ccccc2)[C@@H](CO)N1Cc1ccccn1)C1CC1,/,/,/,/,23
CN(c1ccccc1)S(=O)(=O)c1ccc(C(=O)Nc2ncccc2O)cc1,-5,3,/,-4,7
O=C(O)c1ccc(-c2nc(-c3ccc(Cl)cc3)cs2)cc1,49,1,2,11,-4
COc1ccc(Cl)c2c1[nH]c1nc(SCc3ccccn3)nnc12,103*,4,3,43,4
CCn1c(SCC(=O)N2CCOCC2)nc2oc3c(Cl)cc(Cl)cc3c(=O)c2c1=O,121*,-5,-3,66,/
CCc1cccc(CC)c1NC(=O)COC(=O)CC1c2ccccc2CCN1S(=O)(=O)c1ccc(F)cc1 (stereo not given),62*,-1,2,31,-1
CCC(=O)N1N=C(c2ccc(Cl)cc2)CC1c1ccco1 (stereo not given),12,0,9,7,5
COc1cc(C(=O)NC(=S)NNC(=O)c2cnccn2)cc(OC)c1OC,9,0,0,6,65*
O=C(Nc1nccs1)c1sc2cc(Cl)ccc2c1Cl,56*,6,-1,26,-1
Cc1ccc(NC2OC(CO)C(O)C2O)cc1[N+](=O)[O-] (stereo not given),72*,2,4,30,-2
O=c1cc2c(=O)oc3cc(O)c(O)oc3c2c(O)c1O,-7,0,-1,-17,13*
